Measured values: the supplement of paper PMC10849652
About 8,800 targets were measured; listed, in parts, are those with a hit and a random draw of the rest. About 0.5% of all pairs of compound and target were hits.

Tests used:
Assay in all cases: log2 fold change, soluble protein after heating vs DMSO (PISA); higher = thermal stabilisation; K562 lysate, 10 uM; active = over 0.2 and 3.5 SD of the protein, either way, in both replicates (recomputed)
lapatinib = compound: CS(=O)(=O)CCNCc1ccc(-c2ccc3ncnc(Nc4ccc(OCc5cccc(F)c5)c(Cl)c4)c3c2)o1 [lapatinib]
Method in brief: (§1)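 Following dounce homogenisation of K562 pellets in PBS pH 7.4 with 1 mM MgCl2, crude extract at 1 mg/mL protein was incubated for 30 min with 10 μM compound. Aliquots were then heated for 3 min over 48°C-58°C and pooled, NP-40 was added to 0.5% at 4°C, and soluble protein was recovered as the supernatant at 21,000xg for 90 min. Channel-sum-equalised TMTpro 16plex LC-MS/MS quantified this protein. Each value, from duplicates, is a log-two fold change in thermal stability relative to solvent controls.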

pictilisib = compound: CS(=O)(=O)N1CCN(Cc2cc3nc(-c4cccc5[nH]ncc45)nc(N4CCOCC4)c3s2)CC1 [pictilisib]
Method in brief: as §1

crizotinib = compound: C[C@@H](Oc1cc(-c2cnn(C3CCNCC3)c2)cnc1N)c1c(Cl)ccc(F)c1Cl [crizotinib]
Method in brief: as §1

[1] = compound: C[C@H](C1=CC=C(C=C1)C(=O)NC2=C3C=CNC3=NC=C2)N
Method in brief: as §1

duvelisib = compound: C[C@H](Nc1ncnc2nc[nH]c12)c1cc2cccc(Cl)c2c(=O)n1-c1ccccc1 [duvelisib]
Method in brief: as §1

gandotinib = compound: Cc1cc(Nc2cc(CN3CCOCC3)c3nc(C)c(Cc4ccc(Cl)cc4F)n3n2)n[nH]1 [gandotinib]
Method in brief: as §1

tozasertib = compound: Cc1cc(Nc2cc(N3CCN(C)CC3)nc(Sc3ccc(NC(=O)C4CC4)cc3)n2)n[nH]1 [tozasertib]
Method in brief: as §1

doramapimod = compound: Cc1ccc(-n2nc(C(C)(C)C)cc2NC(=O)Nc2ccc(OCCN3CCOCC3)c3ccccc23)cc1 [doramapimod]
Method in brief: as §1

bafetinib = compound: Cc1ccc(NC(=O)c2ccc(CN3CC[C@H](N(C)C)C3)c(C(F)(F)F)c2)cc1Nc1nccc(-c2cncnc2)n1 [bafetinib]
Method in brief: as §1

[2] = compound: Cc1cccc(CC(=O)N2CCc3c2ccc(-c2cn(C)c4ncnc(N)c24)c3F)n1
Method in brief: as §1

Measured: log2 fold change

EDARADD (UniProt Q8WWZ3)
inactive: lapatinib -0.037 | pictilisib -0.122 | crizotinib 0.027 | [1] -0.049 | duvelisib 0.015 | gandotinib 0.074 | tozasertib 0.082 | doramapimod 0.086 | bafetinib 0 | [2] -0.027

FUBP3 (UniProt Q96I24)
Chain of UniProt Q96I24 (Q96I24 whole entry, looked up): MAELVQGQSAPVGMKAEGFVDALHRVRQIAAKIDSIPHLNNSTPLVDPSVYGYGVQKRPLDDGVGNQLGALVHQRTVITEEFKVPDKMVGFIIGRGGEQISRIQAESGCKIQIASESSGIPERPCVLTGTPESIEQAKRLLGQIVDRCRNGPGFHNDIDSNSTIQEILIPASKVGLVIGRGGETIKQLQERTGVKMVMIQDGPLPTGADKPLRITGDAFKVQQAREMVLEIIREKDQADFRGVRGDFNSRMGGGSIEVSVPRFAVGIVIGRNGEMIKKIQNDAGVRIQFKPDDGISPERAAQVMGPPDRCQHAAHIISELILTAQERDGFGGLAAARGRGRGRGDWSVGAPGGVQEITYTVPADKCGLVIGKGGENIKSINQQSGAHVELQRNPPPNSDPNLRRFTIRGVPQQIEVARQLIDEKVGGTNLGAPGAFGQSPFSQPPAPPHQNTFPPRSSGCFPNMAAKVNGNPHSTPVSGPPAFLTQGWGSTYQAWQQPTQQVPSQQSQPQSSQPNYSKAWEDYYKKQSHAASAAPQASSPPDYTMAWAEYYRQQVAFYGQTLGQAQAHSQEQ
inactive: lapatinib 0.02 | pictilisib -0.109 | crizotinib 0.005 | [1] 0.036 | duvelisib -0.022 | gandotinib 0.019 | tozasertib 0.033 | doramapimod -0.034 | bafetinib -0.055 | [2] -0.05

EGLN1 (UniProt Q9GZT9)
inactive: lapatinib -0.075 | pictilisib 0.031 | crizotinib -0.018 | [1] 0.037 | duvelisib 0.199 | gandotinib -0.036 | tozasertib 0.034 | doramapimod 0.006 | bafetinib 0.001 | [2] -0.055

FNTB (UniProt P49356)
inactive: lapatinib 0.027 | pictilisib -0.052 | crizotinib 0.032 | [1] -0.047 | duvelisib 0.143 | gandotinib 0.055 | tozasertib -0.069 | doramapimod -0.053 | bafetinib -0.013 | [2] 0.015

EIF2B4 isoform 2 (UniProt Q9UI10)
inactive: lapatinib -0.041 | pictilisib 0.007 | crizotinib -0.037 | [1] -0.021 | duvelisib -0.013 | gandotinib -0.048 | tozasertib -0.01 | doramapimod -0.012 | bafetinib -0.058 | [2] 0.044

EEF1AKMT4 (UniProt P0DPD7)
inactive: lapatinib -0.052 | pictilisib 0.009 | crizotinib -0.012 | [1] -0.046 | duvelisib -0.038 | gandotinib 0.067 | tozasertib -0.072 | doramapimod -0.038 | bafetinib -0.171 | [2] 0.193

FXR2 (UniProt P51116)
inactive: lapatinib -0.002 | pictilisib -0.055 | crizotinib -0.017 | [1] -0.022 | duvelisib -0.016 | gandotinib -0.074 | tozasertib 0.009 | doramapimod 0.037 | bafetinib 0.002 | [2] 0.027

DYNC1I2 isoform 5 (UniProt Q13409)
inactive: lapatinib -0.003 | pictilisib -0.017 | crizotinib -0.003 | [1] -0.004 | duvelisib -0.002 | gandotinib 0.009 | tozasertib 0.012 | doramapimod 0.006 | bafetinib 0.03 | [2] -0.003

EPB41, A0A2R8Y6D0
inactive: lapatinib 0.008 | pictilisib -0.14 | crizotinib -0.085 | [1] -0.037 | duvelisib -0.086 | gandotinib 0.031 | tozasertib 0.068 | doramapimod -0.051 | bafetinib -0.031 | [2] -0.003

FTSJ3 (UniProt Q8IY81)
inactive: lapatinib 0.013 | pictilisib 0.023 | crizotinib -0.037 | [1] -0.031 | duvelisib -0.01 | gandotinib -0.019 | tozasertib -0.019 | doramapimod -0.025 | bafetinib 0.013 | [2] 0.031

FYN (UniProt P06241)
inactive: lapatinib 0.007 | pictilisib -0.201 | crizotinib 0.12 | [1] -0.092 | duvelisib -0.019 | tozasertib 0.054 | doramapimod -0.04 | bafetinib 0.198 | [2] -0.057
active: gandotinib 0.422

FBXO22 (UniProt Q8NEZ5)
inactive: lapatinib -0.035 | pictilisib -0.027 | crizotinib -0.035 | [1] 0.035 | duvelisib -0.012 | gandotinib -0.03 | tozasertib 0 | doramapimod 0.034 | bafetinib -0.049 | [2] -0.039

GAMT (UniProt Q14353)
inactive: lapatinib 0.02 | pictilisib -0.028 | crizotinib 0 | [1] 0.02 | duvelisib 0.082 | gandotinib 0.002 | tozasertib -0.02 | doramapimod 0.09 | bafetinib 0.062 | [2] -0.046

FKBP8 isoform 2 (UniProt Q14318)
inactive: lapatinib -0.041 | pictilisib -0.036 | crizotinib -0.12 | [1] -0.035 | duvelisib 0.044 | gandotinib -0.021 | tozasertib -0.024 | doramapimod 0.064 | bafetinib -0.07 | [2] 0.013

EP400 isoform 5 (UniProt Q96L91)
inactive: lapatinib 0.052 | pictilisib -0.068 | crizotinib -0.04 | [1] -0.018 | duvelisib -0.036 | gandotinib -0.012 | tozasertib -0.041 | doramapimod 0.02 | bafetinib -0.053 | [2] -0.011

FIGNL1 (UniProt Q6PIW4)
inactive: lapatinib 0 | pictilisib -0.03 | crizotinib -0.078 | [1] -0.035 | duvelisib 0.002 | gandotinib -0.071 | tozasertib 0.003 | doramapimod -0.018 | bafetinib -0.024 | [2] 0.007

FADS1, A0A0A0MR51
inactive: lapatinib 0.203 | pictilisib -0.087 | crizotinib -0.003 | [1] -0.024 | duvelisib -0.029 | tozasertib 0.041 | doramapimod 0.018 | bafetinib 0.027 | [2] 0.083
active: gandotinib 0.559

FASTKD5 (UniProt Q7L8L6)
Chain of UniProt Q7L8L6 (Q7L8L6 whole entry, looked up): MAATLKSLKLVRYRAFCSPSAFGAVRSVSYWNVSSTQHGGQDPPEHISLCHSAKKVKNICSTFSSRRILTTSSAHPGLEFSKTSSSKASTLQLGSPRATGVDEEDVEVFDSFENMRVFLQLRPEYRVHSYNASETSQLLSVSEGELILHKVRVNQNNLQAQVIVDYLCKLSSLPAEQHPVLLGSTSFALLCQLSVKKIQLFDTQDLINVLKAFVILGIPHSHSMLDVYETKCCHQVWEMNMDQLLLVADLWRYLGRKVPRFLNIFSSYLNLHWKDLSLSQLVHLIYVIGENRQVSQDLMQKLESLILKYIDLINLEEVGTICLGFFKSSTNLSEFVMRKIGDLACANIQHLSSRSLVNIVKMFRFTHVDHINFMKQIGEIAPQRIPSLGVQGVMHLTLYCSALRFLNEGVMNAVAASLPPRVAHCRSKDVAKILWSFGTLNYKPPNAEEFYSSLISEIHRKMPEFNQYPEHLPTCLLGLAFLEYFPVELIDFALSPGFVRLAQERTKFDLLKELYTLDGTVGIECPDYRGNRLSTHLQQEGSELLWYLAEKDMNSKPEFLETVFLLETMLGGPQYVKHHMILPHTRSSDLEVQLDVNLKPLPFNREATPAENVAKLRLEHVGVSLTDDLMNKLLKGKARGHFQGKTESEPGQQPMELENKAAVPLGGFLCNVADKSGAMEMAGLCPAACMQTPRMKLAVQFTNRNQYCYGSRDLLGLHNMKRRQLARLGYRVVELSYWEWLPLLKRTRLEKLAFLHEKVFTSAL
inactive: lapatinib -0.025 | pictilisib 0.085 | crizotinib -0.075 | [1] 0.089 | duvelisib -0.042 | gandotinib -0.193 | tozasertib 0.056 | doramapimod 0.036 | bafetinib 0.169 | [2] -0.056

EPRS (UniProt P07814)
Chain of UniProt P07814 (P07814 whole entry, looked up): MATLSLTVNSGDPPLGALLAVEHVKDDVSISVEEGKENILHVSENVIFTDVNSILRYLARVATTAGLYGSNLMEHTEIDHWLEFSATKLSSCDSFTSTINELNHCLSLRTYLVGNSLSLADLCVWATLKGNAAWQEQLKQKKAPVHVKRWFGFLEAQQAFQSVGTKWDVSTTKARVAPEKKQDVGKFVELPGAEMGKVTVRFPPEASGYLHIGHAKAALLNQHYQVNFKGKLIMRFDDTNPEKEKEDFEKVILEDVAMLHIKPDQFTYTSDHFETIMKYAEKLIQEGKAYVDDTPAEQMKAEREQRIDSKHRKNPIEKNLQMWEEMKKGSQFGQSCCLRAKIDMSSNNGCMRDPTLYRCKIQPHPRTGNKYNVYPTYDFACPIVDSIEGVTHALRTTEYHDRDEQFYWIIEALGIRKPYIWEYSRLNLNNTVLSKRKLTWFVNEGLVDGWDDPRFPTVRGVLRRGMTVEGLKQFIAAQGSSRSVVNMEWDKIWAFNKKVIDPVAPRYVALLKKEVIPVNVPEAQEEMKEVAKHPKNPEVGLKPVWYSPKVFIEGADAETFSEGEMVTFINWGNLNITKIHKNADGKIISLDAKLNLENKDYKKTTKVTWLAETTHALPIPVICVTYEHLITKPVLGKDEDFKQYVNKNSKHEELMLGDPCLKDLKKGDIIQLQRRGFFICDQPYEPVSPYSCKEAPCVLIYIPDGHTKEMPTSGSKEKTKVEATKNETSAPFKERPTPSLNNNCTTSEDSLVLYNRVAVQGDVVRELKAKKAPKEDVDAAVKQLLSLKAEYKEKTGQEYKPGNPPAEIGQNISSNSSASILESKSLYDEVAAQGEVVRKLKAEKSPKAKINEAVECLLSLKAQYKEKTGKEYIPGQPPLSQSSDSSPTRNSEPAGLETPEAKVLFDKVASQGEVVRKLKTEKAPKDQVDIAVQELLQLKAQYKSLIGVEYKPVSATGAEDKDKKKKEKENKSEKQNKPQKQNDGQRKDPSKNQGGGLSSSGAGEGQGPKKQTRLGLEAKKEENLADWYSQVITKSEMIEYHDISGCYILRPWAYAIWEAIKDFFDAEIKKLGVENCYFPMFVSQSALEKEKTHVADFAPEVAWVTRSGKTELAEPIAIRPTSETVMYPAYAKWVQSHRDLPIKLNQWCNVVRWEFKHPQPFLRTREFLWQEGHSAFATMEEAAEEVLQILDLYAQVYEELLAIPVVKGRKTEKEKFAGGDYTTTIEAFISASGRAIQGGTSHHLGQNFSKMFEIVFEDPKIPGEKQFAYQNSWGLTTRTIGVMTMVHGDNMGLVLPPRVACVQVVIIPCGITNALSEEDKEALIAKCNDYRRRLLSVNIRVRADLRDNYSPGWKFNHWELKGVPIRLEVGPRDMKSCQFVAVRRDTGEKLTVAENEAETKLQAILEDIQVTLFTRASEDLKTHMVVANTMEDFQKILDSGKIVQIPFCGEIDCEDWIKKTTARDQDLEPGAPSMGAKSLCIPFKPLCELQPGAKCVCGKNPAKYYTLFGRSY
inactive: lapatinib -0.005 | pictilisib 0.006 | crizotinib -0.042 | [1] 0.015 | duvelisib 0.031 | gandotinib -0.069 | tozasertib 0.012 | doramapimod 0.02 | bafetinib 0.003 | [2] 0.019

ESPL1 (UniProt Q14674)
Chain of UniProt Q14674 (Q14674 whole entry, looked up): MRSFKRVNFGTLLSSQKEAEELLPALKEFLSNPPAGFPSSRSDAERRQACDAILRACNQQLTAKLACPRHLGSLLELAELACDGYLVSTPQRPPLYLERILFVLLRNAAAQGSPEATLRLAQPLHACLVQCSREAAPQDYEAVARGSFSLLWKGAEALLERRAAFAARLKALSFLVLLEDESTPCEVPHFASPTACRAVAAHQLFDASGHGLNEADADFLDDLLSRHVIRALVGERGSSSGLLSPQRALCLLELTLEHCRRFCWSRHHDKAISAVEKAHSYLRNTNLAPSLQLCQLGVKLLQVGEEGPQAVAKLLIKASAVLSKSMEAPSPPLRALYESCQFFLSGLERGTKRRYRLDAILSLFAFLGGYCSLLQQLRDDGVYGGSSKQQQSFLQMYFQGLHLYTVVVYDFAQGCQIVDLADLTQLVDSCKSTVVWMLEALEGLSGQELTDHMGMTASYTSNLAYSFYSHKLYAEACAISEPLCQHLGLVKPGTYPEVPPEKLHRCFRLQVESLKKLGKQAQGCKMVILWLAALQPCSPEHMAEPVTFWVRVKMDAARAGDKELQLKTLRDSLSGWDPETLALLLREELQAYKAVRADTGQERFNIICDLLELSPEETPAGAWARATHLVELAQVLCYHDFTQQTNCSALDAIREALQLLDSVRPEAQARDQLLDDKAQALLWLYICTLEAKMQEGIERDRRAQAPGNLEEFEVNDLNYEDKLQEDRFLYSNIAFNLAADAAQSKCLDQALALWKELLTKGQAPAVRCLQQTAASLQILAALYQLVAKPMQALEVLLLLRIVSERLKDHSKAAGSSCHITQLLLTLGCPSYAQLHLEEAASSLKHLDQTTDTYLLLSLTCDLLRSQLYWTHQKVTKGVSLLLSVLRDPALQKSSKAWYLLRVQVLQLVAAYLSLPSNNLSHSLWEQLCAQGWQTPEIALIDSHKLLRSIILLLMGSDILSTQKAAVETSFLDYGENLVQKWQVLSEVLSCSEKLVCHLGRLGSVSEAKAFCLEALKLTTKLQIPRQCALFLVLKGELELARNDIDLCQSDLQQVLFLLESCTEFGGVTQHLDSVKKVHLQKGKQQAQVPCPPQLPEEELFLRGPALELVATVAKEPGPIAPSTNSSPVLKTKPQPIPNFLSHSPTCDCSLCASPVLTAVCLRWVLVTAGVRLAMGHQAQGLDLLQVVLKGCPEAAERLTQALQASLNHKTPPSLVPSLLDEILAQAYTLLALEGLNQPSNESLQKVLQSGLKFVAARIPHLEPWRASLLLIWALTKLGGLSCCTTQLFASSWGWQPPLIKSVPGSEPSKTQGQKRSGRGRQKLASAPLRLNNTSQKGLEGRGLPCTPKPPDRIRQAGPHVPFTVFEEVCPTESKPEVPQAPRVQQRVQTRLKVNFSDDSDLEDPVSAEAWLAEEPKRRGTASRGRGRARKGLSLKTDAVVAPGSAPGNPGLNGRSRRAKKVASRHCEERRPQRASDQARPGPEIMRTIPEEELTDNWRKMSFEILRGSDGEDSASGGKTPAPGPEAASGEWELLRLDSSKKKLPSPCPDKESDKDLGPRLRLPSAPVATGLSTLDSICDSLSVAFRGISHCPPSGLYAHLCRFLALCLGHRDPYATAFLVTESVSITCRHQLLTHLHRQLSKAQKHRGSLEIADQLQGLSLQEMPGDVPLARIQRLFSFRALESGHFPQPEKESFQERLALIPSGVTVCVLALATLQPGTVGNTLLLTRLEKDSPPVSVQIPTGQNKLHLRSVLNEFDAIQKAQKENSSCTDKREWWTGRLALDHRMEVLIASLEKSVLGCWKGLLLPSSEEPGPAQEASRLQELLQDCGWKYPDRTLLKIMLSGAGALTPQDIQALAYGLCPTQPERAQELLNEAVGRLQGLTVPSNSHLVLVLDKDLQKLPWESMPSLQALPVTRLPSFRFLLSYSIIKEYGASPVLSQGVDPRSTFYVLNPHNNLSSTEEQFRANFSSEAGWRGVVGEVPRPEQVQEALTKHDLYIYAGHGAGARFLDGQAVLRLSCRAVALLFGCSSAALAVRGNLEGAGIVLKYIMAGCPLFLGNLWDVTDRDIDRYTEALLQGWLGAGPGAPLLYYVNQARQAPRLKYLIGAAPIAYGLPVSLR
inactive: lapatinib 0.053 | pictilisib 0.07 | crizotinib -0.015 | [1] 0.027 | duvelisib -0.011 | gandotinib 0.026 | tozasertib 0.024 | doramapimod -0.044 | bafetinib -0.077 | [2] 0.057

DTWD1 (UniProt Q8N5C7)
inactive: lapatinib -0.049 | pictilisib -0.049 | crizotinib 0 | [1] 0.015 | duvelisib 0.06 | gandotinib -0.07 | tozasertib -0.075 | doramapimod 0.035 | bafetinib 0.002 | [2] 0.092

EXOC2 (UniProt Q96KP1)
inactive: lapatinib -0.016 | pictilisib -0.011 | crizotinib -0.099 | [1] 0.017 | duvelisib -0.032 | gandotinib -0.185 | tozasertib 0.001 | doramapimod 0.042 | bafetinib -0.056 | [2] 0.059

FECH isoform 2 (UniProt P22830)
inactive: lapatinib -0.099 | pictilisib 0.64 | crizotinib 0.027 | [1] -0.12 | duvelisib -0.022 | gandotinib 0.418 | tozasertib 0 | doramapimod -0.015 | bafetinib 0.557 | [2] -0.036

GATAD2A isoform 3 (UniProt Q86YP4)
inactive: lapatinib -0.012 | pictilisib -0.031 | crizotinib -0.011 | [1] -0.031 | duvelisib -0.037 | gandotinib 0.016 | tozasertib -0.009 | doramapimod 0.026 | bafetinib 0.001 | [2] 0.061

FDFT1 (UniProt P37268)
inactive: lapatinib -0.037 | pictilisib -0.018 | crizotinib 0.062 | [1] -0.045 | duvelisib 0.19 | gandotinib 0.207 | tozasertib -0.004 | doramapimod 0 | bafetinib 0.018 | [2] 0.01

EIF2B5, A0A3B3ITK8
inactive: lapatinib -0.108

DVL2 (UniProt O14641)
inactive: lapatinib 0.096 | pictilisib -0.037 | crizotinib -0.056 | [1] 0.026 | duvelisib 0 | gandotinib -0.107 | tozasertib -0.039 | doramapimod 0.106 | bafetinib -0.232 | [2] 0.054

FBXO38 (UniProt Q6PIJ6)
inactive: lapatinib 0.039 | pictilisib -0.052 | crizotinib 0.038 | [1] 0.018 | duvelisib 0.01 | gandotinib -0.037 | tozasertib 0.119 | doramapimod 0.05 | bafetinib -0.316 | [2] -0.016

EXOC3 (UniProt O60645)
inactive: lapatinib -0.037 | pictilisib -0.033 | crizotinib -0.133 | [1] 0.016 | duvelisib -0.039 | gandotinib -0.098 | tozasertib 0.019 | doramapimod 0.041 | bafetinib -0.094 | [2] 0.019

EIF3I (UniProt Q13347)
inactive: lapatinib -0.009 | pictilisib -0.015 | crizotinib -0.004 | [1] -0.003 | duvelisib -0.009 | gandotinib -0.022 | tozasertib 0.008 | doramapimod 0.029 | bafetinib -0.052 | [2] 0.01
